# According to PubChem BioAssay (EPA / NIEHS):
# Values joined by “and” are separate entries in the source; they are usually repeats but may differ in a detail not shown here. Identical values can stand only once. Active and inactive are the calls of the source. How the source made its calls: active means hit-call score of the fitted dose curve at least 0.9, where 1 is the maximum; inactive means score below 0.9.
# How the values were obtained:
# [1] = read-out: Interleukin-8 (IL8), CXCL8 (gene 3576); experiment: BSK_CASM3C_IL8: BioMAP Diversity Plus: CASM3C Assay for Interleukin-8 (IL8) Biomarker Activity (AID 2283042); conditions: primary human coronary artery smooth muscle cells; actives raise or lower the signal;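 further: IL-8 protein level quantified by ELISA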
# [2] = read-out: Human Leukocyte Antigen - DR isotype (HLADR), HLA-DRA (gene 3122); experiment: BSK_CASM3C_HLADR: BioMAP Diversity Plus: CASM3C Assay for Human Leukocyte Antigen - DR isotype (HLADR) Biomarker Activity (AID 2283043); conditions: primary human coronary artery smooth muscle cells; actives raise or lower the signal;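 further: cell-surface HLA-DR protein level quantified by ELISA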
# [3] = read-out: Macrophage colony-stimulating factor (MCSF), CSF1 (gene 1435); experiment: BSK_CASM3C_MCSF: BioMAP Diversity Plus: CASM3C Assay for Macrophage colony-stimulating factor (MCSF) Biomarker Activity (AID 2283044); conditions: primary human coronary artery smooth muscle cells; actives raise or lower the signal;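 further: M-CSF protein amount quantified by ELISA after 24 h exposure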
# [4] = read-out: Low-density lipoprotein receptor (LDLR), LDLR (gene 3949); experiment: BSK_CASM3C_LDLR: BioMAP Diversity Plus: CASM3C Assay for Low-density lipoprotein receptor (LDLR) Biomarker Activity (AID 2283045); conditions: primary human coronary artery smooth muscle cells; actives raise or lower the signal;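 further: LDLR protein level on the cell surface quantified by ELISA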
# [5] = read-out: Monocyte Chemoattractant Protein-1 (MCP1), CCL2 (gene 6347); experiment: BSK_CASM3C_MCP1: BioMAP Diversity Plus: CASM3C Assay for Monocyte Chemoattractant Protein-1 (MCP1) Biomarker Activity (AID 2283046); conditions: primary human coronary artery smooth muscle cells; actives raise or lower the signal;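 further: MCP-1 level quantified by ELISA 24 h after dosing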
# [6] = BSK_CASM3C_Proliferation: Cell Proliferation Assessment in the BioMAP Diversity Plus: CASM3C Assay (AID 2283047); conditions: primary human coronary artery smooth muscle cells;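 further: sulforhodamine B total protein stain as relative cell number at 560 nm; sub-confluent cells exposed 48 h before staining; fitted both ways against DMSO so gain or loss of cell number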
# [7] = read-out: Monokine induced gamma interferon (MIG), CXCL9 (gene 4283); experiment: BSK_CASM3C_MIG: BioMAP Diversity Plus: CASM3C Assay for Monokine induced gamma interferon (MIG) Biomarker Activity (AID 2283048); conditions: primary human coronary artery smooth muscle cells; actives raise or lower the signal;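 further: MIG protein level measured by ELISA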
# [8] = read-out: serum amyloid A (SAA), SAA1 (gene 6288); experiment: BSK_CASM3C_SAA: BioMAP Diversity Plus: CASM3C Assay for serum amyloid A (SAA) Biomarker Activity (AID 2283049); conditions: primary human coronary artery smooth muscle cells; actives raise or lower the signal;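 further: SAA protein level quantified by ELISA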
# [9] = BSK_CASM3C_SRB: Viability Assessment in the BioMAP Diversity Plus: CASM3C Assay (AID 2283050); conditions: primary human coronary artery smooth muscle cells;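 further: total protein by SRB staining as cytotoxicity measure in parallel cultures; cells exposed to compound for 24 h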
# [10] = read-out: Thrombomodulin, THBD (gene 7056); experiment: BSK_CASM3C_Thrombomodulin: BioMAP Diversity Plus: CASM3C Assay for Thrombomodulin Biomarker Activity (AID 2283051); conditions: primary human coronary artery smooth muscle cells; actives raise or lower the signal;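 further: thrombomodulin protein level measured by ELISA 24 h after dosing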
Structure (SMILES),outcome [1],outcome [2],outcome [3],outcome [4],outcome [5],outcome [6],outcome [7],outcome [8],outcome [9],outcome [10],AC50 [2],AC50 [6],AC50 [7],AC50 [4],AC50 [3],AC50 [5],AC50 [8],AC50 [9]
COC(=O)CCC(F)(F)C(F)(F)C(F)(F)C(F)(F)F,inactive,inactive,inactive,inactive,inactive,inactive,inactive,inactive,inactive,inactive,–,–,–,–,–,–,–,–
CC(C)(C)C(=O)CC(=O)C(F)(F)C(F)(F)C(F)(F)F,inactive,inactive,inactive,inactive,inactive,inactive,inactive,inactive,inactive,inactive,–,–,–,–,–,–,–,–
O=C(O)C(F)(F)C(F)(F)C(F)(F)C(F)(F)C(F)(F)C(F)(F)C(F)(F)C(F)(F)C(F)(F)C(F)F,inactive,inactive,inactive,inactive,inactive,inactive,inactive,inactive,inactive,inactive,–,–,–,–,–,–,–,–
Cc1ccc(S(=O)(=O)OCC(F)(F)C(F)(F)C(F)(F)C(F)(F)C(F)(F)C(F)F)cc1,inactive,inactive,inactive,inactive,inactive,inactive,inactive,inactive,inactive,inactive,–,–,–,–,–,–,–,–
O=S(=O)(O)C(F)(F)C(F)(F)C(F)(F)C(F)(F)C(F)(F)C(F)(F)C(F)(F)F,inactive,inactive,inactive,inactive,inactive,inactive,inactive,inactive,inactive,inactive,–,–,–,–,–,–,–,–
OCC(F)(F)C(F)(F)C(F)(F)F,inactive,inactive,inactive,inactive,inactive,inactive,inactive,inactive,inactive,inactive,–,–,–,–,–,–,–,–
O=C(O)C(F)(F)C(F)(F)OC(F)(F)F,inactive,inactive,inactive,inactive,inactive,inactive,inactive,inactive,inactive,inactive,–,–,–,–,–,–,–,–
FC(F)(F)C(F)(F)C(F)(F)C(F)(F)C(F)(F)C(F)(F)C(F)(F)C(F)(F)CCS,inactive,inactive,inactive,inactive,inactive,inactive,inactive,inactive,inactive,inactive,–,–,–,–,–,–,–,–
CCO[Si](CCC(F)(F)C(F)(F)C(F)(F)C(F)(F)C(F)(F)C(F)(F)F)(OCC)OCC,inactive,inactive,inactive,inactive,inactive,inactive,inactive,inactive,inactive,inactive,–,–,–,–,–,–,–,–
CCCCOCCOCCOC(=O)CCCCC(=O)OCCOCCOCCCC,inactive,inactive,inactive,inactive,inactive,inactive,inactive,inactive,inactive,inactive,–,–,–,–,–,–,–,–
O=C(O)C(F)(F)C(F)(F)C(F)(F)C(F)(F)F,inactive,inactive,inactive,inactive,inactive,inactive,inactive,inactive,inactive,inactive,–,–,–,–,–,–,–,–
CCCCCCCCC(F)(F)C(F)(F)C(F)(F)C(F)(F)C(F)(F)C(F)(F)F,inactive,inactive,inactive,inactive,inactive,inactive,inactive,inactive,inactive,inactive,–,–,–,–,–,–,–,–
OCC(F)(F)C(F)(F)C(F)(F)C(F)(F)C(F)(F)C(F)F,inactive,inactive,inactive,inactive,inactive,inactive,inactive,inactive,inactive,inactive,–,–,–,–,–,–,–,–
O=C(O)C=C(C(F)(F)F)C(F)(F)F,inactive,–,inactive,inactive,inactive,–,–,inactive,inactive,inactive,9.93 µM (active) and 597 nM (active),30 µM (active),27.4 µM (active) and 220 nM (active),–,–,–,–,–
O=C(O)C(F)(F)C(F)(F)C(F)(F)F,inactive,inactive,inactive,inactive,inactive,inactive,inactive,inactive,inactive,inactive,–,–,–,–,–,–,–,–
C=CC(=O)OCC(F)(F)C(F)(F)C(F)(F)C(F)(F)C(F)(F)C(F)(F)C(F)(F)F,inactive,inactive,inactive,inactive,inactive,inactive,inactive,inactive,inactive,inactive,–,–,–,–,–,–,–,–
FC(F)(F)C(F)(F)C(F)(F)C(F)(F)C(F)(F)C(F)(F)C(F)(F)C(F)(F)F,inactive,inactive,inactive,inactive,inactive,inactive,inactive,inactive,inactive,inactive,–,–,–,–,–,–,–,–
CC(=O)Nc1ccc(N=Nc2cc(C)ccc2O)cc1,inactive,inactive,inactive,inactive,inactive,inactive,inactive,inactive,inactive,inactive,–,–,–,–,–,–,–,–

Structure (SMILES),outcome [1],outcome [2],outcome [3],outcome [4],outcome [5],outcome [6],outcome [7],outcome [8],outcome [9],outcome [10],AC50 [2],AC50 [6],AC50 [7],AC50 [4],AC50 [3],AC50 [5],AC50 [8],AC50 [9]
C=CC/C=C/C/C=C/C/C=C/C,inactive,inactive,inactive,inactive,inactive,–,inactive,inactive,inactive,inactive,–,0.108 µM (active),–,–,–,–,–,–
NC(=O)C(F)(F)C(F)(F)C(F)(F)C(F)(F)F,inactive,inactive,inactive,inactive,inactive,inactive,inactive,inactive,inactive,inactive,–,–,–,–,–,–,–,–
FC(F)(F)C(F)(F)CNCC(F)(F)C(F)(F)F,inactive,inactive,inactive,inactive,inactive,inactive,inactive,inactive,inactive,inactive,–,–,–,–,–,–,–,–
CCN(CC)c1ccc2c(C)cc(=O)oc2c1,inactive,inactive,inactive,–,inactive,inactive,inactive,inactive,inactive,inactive,–,–,–,31.3 µM (active),–,–,–,–
O=C(Cl)C(F)(F)C(F)(F)C(F)(F)C(F)(F)C(F)(F)C(F)(F)C(F)(F)C(F)(F)F,inactive,inactive,inactive,inactive,inactive,inactive,inactive,inactive,inactive,inactive,–,–,–,–,–,–,–,–
C=C(C)C(=O)OCCC(F)(F)C(F)(F)C(F)(F)C(F)(F)C(F)(C(F)(F)F)C(F)(F)F,inactive,inactive,inactive,inactive,inactive,inactive,inactive,inactive,inactive,inactive,–,–,–,–,–,–,–,–
FC(F)(F)C(F)(F)C(F)(F)C(F)(F)C(F)(F)C(F)(F)C(F)(F)Br,inactive,inactive,inactive,inactive,inactive,inactive,inactive,inactive,inactive,inactive,–,–,–,–,–,–,–,–
CO[Si](OC)(c1ccccc1)c1ccccc1,inactive,–,–,–,–,–,inactive,–,–,inactive,39.1 µM (active),34.2 µM (active),–,30.8 µM (active),33.2 µM (active),36.7 µM (active),30.9 µM (active),31.1 µM (active)
C=CC(F)(F)C(F)(F)C(F)(F)C(F)(F)C(F)(F)C(F)(F)C(F)(F)C(F)(F)C=C,inactive,inactive,inactive,inactive,inactive,inactive,inactive,inactive,inactive,inactive,–,–,–,–,–,–,–,–
C=C(C)C(=O)OCC(F)(F)C(F)(F)C(F)(F)C(F)(F)C(F)(F)C(F)(F)C(F)(F)F,inactive,inactive,inactive,inactive,inactive,inactive,inactive,inactive,inactive,inactive,–,–,–,–,–,–,–,–
FC(F)(F)C(F)(F)C(F)(F)C(F)(F)C(F)(F)C(F)(F)CCS,inactive,inactive,inactive,inactive,inactive,inactive,inactive,inactive,inactive,inactive,–,–,–,–,–,–,–,–
O=C(O)C(F)(OC(F)(F)C(F)(OC(F)(F)C(F)(OC(F)(F)C(F)(F)C(F)(F)F)C(F)(F)F)C(F)(F)F)C(F)(F)F (stereo not given),inactive,inactive,inactive,inactive,inactive,inactive,inactive,inactive,inactive,inactive,–,–,–,–,–,–,–,–
C=C(C)C(=O)OCC(F)(F)C(F)(F)C(F)(F)F,inactive,inactive,inactive,inactive,inactive,inactive,inactive,inactive,inactive,inactive,–,–,–,–,–,–,–,–
FC(F)(F)C(F)(F)C(F)(F)C(F)(F)C(F)(F)C(F)(F)C(F)(F)I,inactive,inactive,inactive,inactive,inactive,inactive,inactive,inactive,inactive,inactive,–,–,–,–,–,–,–,–
OCCCC(F)(F)C(F)(F)C(F)(F)F,inactive,inactive,inactive,inactive,inactive,inactive,inactive,inactive,inactive,inactive,–,–,–,–,–,–,–,–
CCCCCCOC(=O)c1ccccc1O,inactive,inactive,inactive,inactive,inactive,–,inactive,inactive,inactive,inactive,–,33.5 µM (active) and 24.5 µM (active),–,–,–,–,–,–
O=C(O)C(F)(OC(F)(F)C(F)(OC(F)(F)C(F)(F)C(F)(F)F)C(F)(F)F)C(F)(F)F (stereo not given),inactive,inactive,inactive,inactive,inactive,inactive,inactive,inactive,inactive,inactive,–,–,–,–,–,–,–,–
CCc1c(Br)c(Br)c(Br)c(Br)c1Br,inactive,inactive,inactive,inactive,inactive,inactive,inactive,inactive,inactive,inactive,–,–,–,–,–,–,–,–
